# Key:
# Test in all cases: DAPPL (digital affinity profiling via proximity ligation, sequencing); 10 mM Tris-HCl pH 7.5, 50 mM NaCl, 1 mM DTT, 4% glycerol, room temperature, 30 min; GST-TFs on glutathione beads, 16-mer random dsDNA library, 0.1% formaldehyde crosslink after washing; high values mean tight binding
# Conditions in all cases: protein: recombinant; tags: N-terminal GST; dsDNA, one strand shown
# ELK1 = biological target: T1, ELK1 (Homo sapiens, UniProt P19419 1-428)
# T1 sequence: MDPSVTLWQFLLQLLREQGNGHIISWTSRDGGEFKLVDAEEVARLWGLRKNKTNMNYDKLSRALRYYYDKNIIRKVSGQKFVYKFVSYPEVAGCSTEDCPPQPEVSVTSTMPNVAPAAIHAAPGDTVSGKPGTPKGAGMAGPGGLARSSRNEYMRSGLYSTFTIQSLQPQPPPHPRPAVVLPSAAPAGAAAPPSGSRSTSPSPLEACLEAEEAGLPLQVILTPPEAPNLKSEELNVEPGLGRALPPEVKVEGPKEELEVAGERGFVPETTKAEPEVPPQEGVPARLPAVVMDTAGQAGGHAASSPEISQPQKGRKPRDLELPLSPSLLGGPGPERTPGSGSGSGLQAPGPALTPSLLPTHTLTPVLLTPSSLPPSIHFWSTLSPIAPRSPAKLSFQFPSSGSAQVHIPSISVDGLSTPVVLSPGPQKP
# Method in brief: (§1)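 After expression in yeast as GST fusions, human transcription factors were bound to glutathione beads, DNA-barcoded and mixed with a tag-only sample. The pools were incubated with 200 nmole of a 16-mer random double-stranded DNA library in Tris/NaCl/DTT/glycerol buffer (30 min, room temperature), washed and crosslinked with 0.1% formaldehyde. Proximity ligation with BsaI/T4 ligase ran for 1 h at 37 °C, before PCR amplification and sequencing on an Illumina NextSeq500. Binding signal is a hexamer's read frequency for a factor divided by its frequency for the tag-only sample.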
# GABPA = biological target: T2, GABPA (Homo sapiens, UniProt Q06546 1-454)
# T2 sequence: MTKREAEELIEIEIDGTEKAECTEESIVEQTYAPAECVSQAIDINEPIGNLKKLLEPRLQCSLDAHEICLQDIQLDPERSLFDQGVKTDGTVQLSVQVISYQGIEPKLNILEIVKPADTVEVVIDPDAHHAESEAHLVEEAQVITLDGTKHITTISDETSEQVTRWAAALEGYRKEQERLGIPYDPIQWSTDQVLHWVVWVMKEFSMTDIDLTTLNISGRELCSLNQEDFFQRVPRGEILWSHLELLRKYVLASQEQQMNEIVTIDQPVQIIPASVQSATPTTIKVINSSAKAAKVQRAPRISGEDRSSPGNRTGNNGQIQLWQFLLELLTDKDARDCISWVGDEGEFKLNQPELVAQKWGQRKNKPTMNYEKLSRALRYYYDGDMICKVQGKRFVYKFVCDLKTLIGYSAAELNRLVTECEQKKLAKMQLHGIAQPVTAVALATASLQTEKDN
# Method in brief: as §1
# ERG = biological target: T3, ERG (Homo sapiens, UniProt P11308 1-479)
# T3 sequence: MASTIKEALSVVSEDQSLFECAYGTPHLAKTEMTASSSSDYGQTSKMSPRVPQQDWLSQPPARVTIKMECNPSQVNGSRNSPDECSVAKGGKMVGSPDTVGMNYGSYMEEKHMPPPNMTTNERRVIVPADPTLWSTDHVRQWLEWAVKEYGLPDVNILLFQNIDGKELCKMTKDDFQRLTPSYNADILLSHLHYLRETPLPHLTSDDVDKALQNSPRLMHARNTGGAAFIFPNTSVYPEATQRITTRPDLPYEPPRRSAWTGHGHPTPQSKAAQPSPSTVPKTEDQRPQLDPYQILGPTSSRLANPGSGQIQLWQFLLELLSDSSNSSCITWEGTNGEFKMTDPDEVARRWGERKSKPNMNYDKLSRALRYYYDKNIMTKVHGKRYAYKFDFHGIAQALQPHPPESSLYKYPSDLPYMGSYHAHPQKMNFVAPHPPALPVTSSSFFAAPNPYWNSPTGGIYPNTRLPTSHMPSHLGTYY
# Method in brief: as §1
# ELF1 = ELF1 (Homo sapiens, UniProt P32519 1-619)
# ELF1, sequence (P32519 whole entry): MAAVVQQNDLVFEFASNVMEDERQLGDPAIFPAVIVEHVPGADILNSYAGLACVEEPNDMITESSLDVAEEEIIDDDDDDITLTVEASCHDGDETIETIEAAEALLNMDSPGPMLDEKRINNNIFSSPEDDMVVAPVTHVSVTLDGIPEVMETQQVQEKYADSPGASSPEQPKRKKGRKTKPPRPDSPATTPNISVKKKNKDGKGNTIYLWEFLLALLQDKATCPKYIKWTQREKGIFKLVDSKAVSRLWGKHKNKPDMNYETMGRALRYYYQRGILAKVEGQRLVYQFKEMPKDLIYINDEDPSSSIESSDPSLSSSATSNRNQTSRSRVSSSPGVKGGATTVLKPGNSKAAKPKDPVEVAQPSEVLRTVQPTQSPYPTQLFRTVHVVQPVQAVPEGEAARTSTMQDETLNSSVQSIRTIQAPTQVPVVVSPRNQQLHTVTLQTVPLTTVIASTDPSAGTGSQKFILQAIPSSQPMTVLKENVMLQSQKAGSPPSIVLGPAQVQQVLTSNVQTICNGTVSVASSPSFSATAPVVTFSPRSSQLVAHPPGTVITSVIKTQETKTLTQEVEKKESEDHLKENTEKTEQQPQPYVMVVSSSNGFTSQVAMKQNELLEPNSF
# Method in brief: as §1
# EHF = biological target: T4, EHF (Homo sapiens, UniProt Q9NZC4 1-300)
# T4 sequence: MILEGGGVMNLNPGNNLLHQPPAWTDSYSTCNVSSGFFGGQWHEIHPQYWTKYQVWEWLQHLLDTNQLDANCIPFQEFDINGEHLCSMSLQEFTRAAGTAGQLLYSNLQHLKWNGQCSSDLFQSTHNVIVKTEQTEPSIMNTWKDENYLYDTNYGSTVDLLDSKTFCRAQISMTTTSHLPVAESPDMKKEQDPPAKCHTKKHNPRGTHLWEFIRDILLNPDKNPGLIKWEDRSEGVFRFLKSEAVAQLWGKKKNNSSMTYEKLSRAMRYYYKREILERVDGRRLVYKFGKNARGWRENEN
# Method in brief: as §1
# SPIB = SPIB (Homo sapiens, UniProt Q01892 1-262)
# SPIB, sequence (Q01892 whole entry): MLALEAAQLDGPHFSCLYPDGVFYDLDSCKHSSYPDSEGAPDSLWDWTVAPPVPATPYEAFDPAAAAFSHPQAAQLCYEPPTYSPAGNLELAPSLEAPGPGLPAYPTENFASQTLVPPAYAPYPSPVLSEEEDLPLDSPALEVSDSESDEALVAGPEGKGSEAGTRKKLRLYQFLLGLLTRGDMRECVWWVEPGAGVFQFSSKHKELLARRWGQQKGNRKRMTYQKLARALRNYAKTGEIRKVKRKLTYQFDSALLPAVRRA
# Method in brief: as §1
# ETV5 = ETV5 (Homo sapiens, UniProt P41161 1-510)
# ETV5, sequence (P41161 whole entry): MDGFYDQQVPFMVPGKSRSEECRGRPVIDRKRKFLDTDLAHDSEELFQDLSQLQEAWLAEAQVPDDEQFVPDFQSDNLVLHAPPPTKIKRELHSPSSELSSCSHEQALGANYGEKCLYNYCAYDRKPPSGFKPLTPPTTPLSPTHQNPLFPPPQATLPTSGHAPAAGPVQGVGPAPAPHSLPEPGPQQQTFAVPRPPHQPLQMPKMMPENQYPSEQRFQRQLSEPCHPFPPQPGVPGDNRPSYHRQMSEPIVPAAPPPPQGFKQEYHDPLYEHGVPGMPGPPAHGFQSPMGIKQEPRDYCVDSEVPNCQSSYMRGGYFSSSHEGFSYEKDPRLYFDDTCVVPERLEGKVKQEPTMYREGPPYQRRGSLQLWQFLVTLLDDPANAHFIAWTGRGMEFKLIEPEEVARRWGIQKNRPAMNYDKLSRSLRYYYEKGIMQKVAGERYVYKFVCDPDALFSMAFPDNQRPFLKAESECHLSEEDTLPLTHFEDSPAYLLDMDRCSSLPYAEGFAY
# Method in brief: as §1
# SPIC = biological target: T5, SPIC (Homo sapiens, UniProt Q8N5J4 1-248)
# T5 sequence: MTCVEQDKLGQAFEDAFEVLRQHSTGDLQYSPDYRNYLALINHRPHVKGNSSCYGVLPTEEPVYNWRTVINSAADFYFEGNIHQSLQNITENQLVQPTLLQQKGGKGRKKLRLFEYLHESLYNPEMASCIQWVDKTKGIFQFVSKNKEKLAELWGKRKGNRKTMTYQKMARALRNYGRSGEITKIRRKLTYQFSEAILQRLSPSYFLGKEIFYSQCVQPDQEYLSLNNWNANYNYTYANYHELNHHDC
# Method in brief: as §1
# ELF4 = ELF4 (Homo sapiens, UniProt Q99607 1-663)
# ELF4, sequence (Q99607 whole entry): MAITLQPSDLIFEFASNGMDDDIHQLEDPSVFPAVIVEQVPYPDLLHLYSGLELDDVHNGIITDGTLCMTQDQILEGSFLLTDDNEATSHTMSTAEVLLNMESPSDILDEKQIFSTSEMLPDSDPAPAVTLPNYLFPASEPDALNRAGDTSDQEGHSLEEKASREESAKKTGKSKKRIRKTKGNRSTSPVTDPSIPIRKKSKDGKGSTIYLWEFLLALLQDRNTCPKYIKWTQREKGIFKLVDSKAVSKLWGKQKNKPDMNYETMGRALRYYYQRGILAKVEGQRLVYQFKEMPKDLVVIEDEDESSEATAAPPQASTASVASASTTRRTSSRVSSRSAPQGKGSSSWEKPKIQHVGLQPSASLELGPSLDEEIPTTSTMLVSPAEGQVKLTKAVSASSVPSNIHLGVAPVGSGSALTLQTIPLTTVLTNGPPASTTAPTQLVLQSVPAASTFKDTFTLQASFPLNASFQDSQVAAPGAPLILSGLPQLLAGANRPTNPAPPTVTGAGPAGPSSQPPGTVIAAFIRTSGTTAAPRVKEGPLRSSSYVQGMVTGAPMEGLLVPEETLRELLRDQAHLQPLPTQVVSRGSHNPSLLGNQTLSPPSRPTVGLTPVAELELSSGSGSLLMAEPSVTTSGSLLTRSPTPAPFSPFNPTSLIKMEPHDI
# Method in brief: as §1
# ELK4 = biological target: T6, ELK4 (Homo sapiens, UniProt P28324-2 1-405)
# T6 sequence: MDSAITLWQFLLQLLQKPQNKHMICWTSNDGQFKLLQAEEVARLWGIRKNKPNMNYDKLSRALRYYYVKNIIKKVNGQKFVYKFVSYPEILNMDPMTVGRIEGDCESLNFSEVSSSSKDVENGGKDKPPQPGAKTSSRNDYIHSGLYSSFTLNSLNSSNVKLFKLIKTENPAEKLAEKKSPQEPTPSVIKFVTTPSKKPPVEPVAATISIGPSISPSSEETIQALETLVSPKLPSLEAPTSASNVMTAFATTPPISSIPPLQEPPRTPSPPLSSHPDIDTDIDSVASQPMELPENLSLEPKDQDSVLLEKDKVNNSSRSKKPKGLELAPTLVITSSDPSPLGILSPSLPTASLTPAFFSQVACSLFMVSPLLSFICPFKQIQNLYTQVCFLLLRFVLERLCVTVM
# Method in brief: as §1
# ELF3 = biological target: T7, ELF3 (Homo sapiens, UniProt P78545 1-371)
# T7 sequence: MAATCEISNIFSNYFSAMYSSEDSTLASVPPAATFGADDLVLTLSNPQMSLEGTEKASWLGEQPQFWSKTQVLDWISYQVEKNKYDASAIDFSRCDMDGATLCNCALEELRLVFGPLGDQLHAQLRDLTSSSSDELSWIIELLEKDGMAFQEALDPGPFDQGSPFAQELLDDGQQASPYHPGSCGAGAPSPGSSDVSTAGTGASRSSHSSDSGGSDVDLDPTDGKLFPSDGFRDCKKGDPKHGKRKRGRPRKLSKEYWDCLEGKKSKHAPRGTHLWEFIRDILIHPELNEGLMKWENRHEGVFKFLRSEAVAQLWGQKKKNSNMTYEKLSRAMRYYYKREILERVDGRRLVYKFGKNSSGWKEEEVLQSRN
# Method in brief: as §1
# ETV1 = ETV1 (Homo sapiens, UniProt P50549 1-477)
# ETV1, sequence (P50549 whole entry): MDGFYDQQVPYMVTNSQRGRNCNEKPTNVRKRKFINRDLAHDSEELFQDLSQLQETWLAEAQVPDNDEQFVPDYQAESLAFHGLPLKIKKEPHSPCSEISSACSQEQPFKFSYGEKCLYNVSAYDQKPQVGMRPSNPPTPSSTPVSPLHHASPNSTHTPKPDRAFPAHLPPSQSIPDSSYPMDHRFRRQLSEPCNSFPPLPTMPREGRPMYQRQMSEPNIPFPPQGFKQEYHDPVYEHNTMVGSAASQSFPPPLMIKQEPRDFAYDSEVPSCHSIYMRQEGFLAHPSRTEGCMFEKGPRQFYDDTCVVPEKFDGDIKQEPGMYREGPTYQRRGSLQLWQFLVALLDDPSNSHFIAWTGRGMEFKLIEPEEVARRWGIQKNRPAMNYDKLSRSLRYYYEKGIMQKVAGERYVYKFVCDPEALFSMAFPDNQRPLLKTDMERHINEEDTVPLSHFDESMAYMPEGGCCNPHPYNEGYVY
# Method in brief: as §1
# ETV3L = biological target: T8, ETV3L (Homo sapiens, UniProt Q6ZN32 1-361)
# T8 sequence: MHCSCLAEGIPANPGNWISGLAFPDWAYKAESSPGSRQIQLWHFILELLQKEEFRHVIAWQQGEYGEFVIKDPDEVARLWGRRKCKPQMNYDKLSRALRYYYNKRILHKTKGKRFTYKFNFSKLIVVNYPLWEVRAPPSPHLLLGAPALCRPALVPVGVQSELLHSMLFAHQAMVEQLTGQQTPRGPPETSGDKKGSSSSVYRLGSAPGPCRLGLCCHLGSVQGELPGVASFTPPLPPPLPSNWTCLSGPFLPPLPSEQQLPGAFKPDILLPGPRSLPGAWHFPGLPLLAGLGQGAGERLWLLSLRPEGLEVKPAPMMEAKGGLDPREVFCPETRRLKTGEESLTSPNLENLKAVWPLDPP
# Method in brief: as §1
# ETS2 = biological target: T9, ETS2 (Homo sapiens, UniProt P15036 1-469)
# T9 sequence: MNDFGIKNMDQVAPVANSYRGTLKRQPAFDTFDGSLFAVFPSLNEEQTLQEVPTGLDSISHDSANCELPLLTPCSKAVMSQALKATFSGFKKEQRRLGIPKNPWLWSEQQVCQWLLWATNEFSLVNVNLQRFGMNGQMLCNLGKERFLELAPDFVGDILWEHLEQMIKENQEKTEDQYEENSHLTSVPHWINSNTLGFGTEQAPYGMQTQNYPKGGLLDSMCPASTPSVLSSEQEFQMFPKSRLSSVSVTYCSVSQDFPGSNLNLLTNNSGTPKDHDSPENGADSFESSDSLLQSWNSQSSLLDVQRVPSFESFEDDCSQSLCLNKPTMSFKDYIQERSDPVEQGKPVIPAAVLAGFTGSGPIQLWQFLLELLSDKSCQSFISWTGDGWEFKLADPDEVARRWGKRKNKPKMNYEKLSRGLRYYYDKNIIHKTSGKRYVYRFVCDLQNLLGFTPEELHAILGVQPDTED
# Method in brief: as §1
# SPDEF = biological target: T10, SPDEF (Homo sapiens, UniProt O95238 1-335)
# T10 sequence: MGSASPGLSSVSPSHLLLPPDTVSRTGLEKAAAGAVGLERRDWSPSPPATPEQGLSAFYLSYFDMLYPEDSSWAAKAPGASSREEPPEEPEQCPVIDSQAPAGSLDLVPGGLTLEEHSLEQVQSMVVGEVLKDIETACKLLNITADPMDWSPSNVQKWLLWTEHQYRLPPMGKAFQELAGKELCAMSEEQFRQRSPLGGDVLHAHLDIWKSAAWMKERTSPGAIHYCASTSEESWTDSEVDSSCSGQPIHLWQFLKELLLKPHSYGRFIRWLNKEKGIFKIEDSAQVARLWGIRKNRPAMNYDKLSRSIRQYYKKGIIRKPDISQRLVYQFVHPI
# Method in brief: as §1
# ETV7 = biological target: T11, ETV7 (Homo sapiens, UniProt Q9Y603 1-341)
# T11 sequence: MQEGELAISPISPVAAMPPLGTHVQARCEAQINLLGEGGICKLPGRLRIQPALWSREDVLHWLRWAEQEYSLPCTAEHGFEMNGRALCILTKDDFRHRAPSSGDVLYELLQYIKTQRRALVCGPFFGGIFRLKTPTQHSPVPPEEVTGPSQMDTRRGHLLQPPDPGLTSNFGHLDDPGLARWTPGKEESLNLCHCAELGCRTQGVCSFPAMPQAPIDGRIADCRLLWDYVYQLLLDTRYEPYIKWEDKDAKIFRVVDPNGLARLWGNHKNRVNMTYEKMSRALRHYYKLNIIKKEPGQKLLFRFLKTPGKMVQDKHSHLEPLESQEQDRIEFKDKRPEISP
# Method in brief: as §1
# ETV6 = ETV6 (Homo sapiens, UniProt P41212 1-452)
# ETV6, sequence (P41212 whole entry): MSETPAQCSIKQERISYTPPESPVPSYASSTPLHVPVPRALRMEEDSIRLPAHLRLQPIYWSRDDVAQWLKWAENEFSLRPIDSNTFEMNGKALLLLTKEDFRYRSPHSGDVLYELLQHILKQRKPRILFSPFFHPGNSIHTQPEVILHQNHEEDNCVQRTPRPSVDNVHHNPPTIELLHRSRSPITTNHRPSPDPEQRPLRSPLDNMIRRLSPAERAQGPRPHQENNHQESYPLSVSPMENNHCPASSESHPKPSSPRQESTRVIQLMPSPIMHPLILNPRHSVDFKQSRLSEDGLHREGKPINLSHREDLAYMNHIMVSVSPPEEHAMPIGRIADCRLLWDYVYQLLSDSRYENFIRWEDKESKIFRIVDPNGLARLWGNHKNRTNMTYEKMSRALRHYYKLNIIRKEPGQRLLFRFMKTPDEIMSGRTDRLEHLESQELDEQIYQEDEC
# Method in brief: as §1
sequence,measurement,setting,value
GCAGCT,binding signal,ELK1,"1.04 fold enrichment (6-mer frequency, TF over GST control)"
same,binding signal,GABPA,"1.07 fold enrichment (6-mer frequency, TF over GST control)"
same,binding signal,ERG,"1.02 fold enrichment (6-mer frequency, TF over GST control)"
same,binding signal,ELF1,"1.06 fold enrichment (6-mer frequency, TF over GST control)"
same,binding signal,EHF,"1.03 fold enrichment (6-mer frequency, TF over GST control)"
same,binding signal,SPIB,"1.01 fold enrichment (6-mer frequency, TF over GST control)"
same,binding signal,ETV5,"1.08 fold enrichment (6-mer frequency, TF over GST control)"
same,binding signal,SPIC,"1.14 fold enrichment (6-mer frequency, TF over GST control)"
same,binding signal,ELF4,"1.06 fold enrichment (6-mer frequency, TF over GST control)"
same,binding signal,ELK4,"1.08 fold enrichment (6-mer frequency, TF over GST control)"
same,binding signal,ELF3,"1.07 fold enrichment (6-mer frequency, TF over GST control)"
same,binding signal,ETV1,"1.13 fold enrichment (6-mer frequency, TF over GST control)"
same,binding signal,ETV3L,"1.08 fold enrichment (6-mer frequency, TF over GST control)"
same,binding signal,ETS2,"1.08 fold enrichment (6-mer frequency, TF over GST control)"
same,binding signal,SPDEF,"1.06 fold enrichment (6-mer frequency, TF over GST control)"
same,binding signal,ETV7,"1.11 fold enrichment (6-mer frequency, TF over GST control)"
same,binding signal,ETV6,"1.06 fold enrichment (6-mer frequency, TF over GST control)"
